In the supplement of paper PMC4466140:

B1: unnamed (peptide)
chain: LKPPIGRPPKFPKSP

target: AgAbp1; experiment: SPOT peptide array binding signal intensity (averaged, normalized) (arbitrary units (background-subtracted, floor 0; scale differs between SH3 domains)); higher = stronger binding of the SH3 domain to the peptide
Summary of the method: (§1)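 Binding signal refers to normalized, background-subtracted spot intensity averaged over replicates, expressed in arbitrary units that differ between domains. GST-fused SH3 domains from four yeast species were incubated at 10 μg/ml overnight at 4°C on cellulose membranes of synthetic 15-mer peptides with cysteines replaced by serines. Bound protein was detected with anti-GST antibody, an HRP anti-mouse secondary and luminol, and quantified with Genespotter.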

Binder	SPOT peptide array binding signal intensity
B1	926

target: AgBbc1; experiment: as above
Summary of the method: as §1

Binder	SPOT peptide array binding signal intensity
B1	160

target: AgBem1-D1; experiment: as above
Summary of the method: as §1

Binder	SPOT peptide array binding signal intensity
B1	27

target: AgBzz1-D1; experiment: as above
Summary of the method: as §1

Binder	SPOT peptide array binding signal intensity
B1	57

target: AgBzz1-D2; experiment: as above
Summary of the method: as §1

Binder	SPOT peptide array binding signal intensity
B1	4

target: AgCyk3; experiment: as above
Summary of the method: as §1

Binder	SPOT peptide array binding signal intensity
B1	≤ 0

target: AgFus1; experiment: as above
Summary of the method: as §1

Binder	SPOT peptide array binding signal intensity
B1	≤ 0

target: AgHof1; experiment: as above
Summary of the method: as §1

Binder	SPOT peptide array binding signal intensity
B1	300

target: AgHse1; experiment: as above
Summary of the method: as §1

Binder	SPOT peptide array binding signal intensity
B1	≤ 0

target: AgLsb1; experiment: as above
Summary of the method: as §1

Binder	SPOT peptide array binding signal intensity
B1	≤ 0

target: AgLsb4; experiment: as above
Summary of the method: as §1

Binder	SPOT peptide array binding signal intensity
B1	≤ 0

target: AgMyo5; experiment: as above
Summary of the method: as §1

Binder	SPOT peptide array binding signal intensity
B1	1220

target: AgNbp2; experiment: as above
Summary of the method: as §1

Binder	SPOT peptide array binding signal intensity
B1	≤ 0

target: AgRvs167; experiment: as above
Summary of the method: as §1

Binder	SPOT peptide array binding signal intensity
B1	0.583

target: AgSho1; experiment: as above
Summary of the method: as §1

Binder	SPOT peptide array binding signal intensity
B1	≤ 0

target: AgSla1-D1-D2; experiment: as above
Summary of the method: as §1

Binder	SPOT peptide array binding signal intensity
B1	21.5

target: AgSla1-D3; experiment: as above
Summary of the method: as §1

Binder	SPOT peptide array binding signal intensity
B1	≤ 0

target: CaAbp1-D1; experiment: as above
Summary of the method: as §1

Binder	SPOT peptide array binding signal intensity
B1	1440

target: CaAbp1-D2; experiment: as above
Summary of the method: as §1

Binder	SPOT peptide array binding signal intensity
B1	2140

target: CaBbc1; experiment: as above
Summary of the method: as §1

Binder	SPOT peptide array binding signal intensity
B1	1150

target: CaBem1-D1; experiment: as above
Summary of the method: as §1

Binder	SPOT peptide array binding signal intensity
B1	98

target: CaBzz1-D1; experiment: as above
Summary of the method: as §1

Binder	SPOT peptide array binding signal intensity
B1	239

target: CaBzz1-D2; experiment: as above
Summary of the method: as §1

Binder	SPOT peptide array binding signal intensity
B1	165

target: CaCyk3; experiment: as above
Summary of the method: as §1

Binder	SPOT peptide array binding signal intensity
B1	16.5

target: CaFus1; experiment: as above
Summary of the method: as §1

Binder	SPOT peptide array binding signal intensity
B1	49

target: CaHof1; experiment: as above
Summary of the method: as §1

Binder	SPOT peptide array binding signal intensity
B1	≤ 0

target: CaHse1; experiment: as above
Summary of the method: as §1

Binder	SPOT peptide array binding signal intensity
B1	1.5

target: CaLsb1; experiment: as above
Summary of the method: as §1

Binder	SPOT peptide array binding signal intensity
B1	≤ 0

target: CaLsb4; experiment: as above
Summary of the method: as §1

Binder	SPOT peptide array binding signal intensity
B1	2

target: CaMyo5; experiment: as above
Summary of the method: as §1

Binder	SPOT peptide array binding signal intensity
B1	45.5

target: CaNbp2; experiment: as above
Summary of the method: as §1

Binder	SPOT peptide array binding signal intensity
B1	≤ 0

target: CaRvs167; experiment: as above
Summary of the method: as §1

Binder	SPOT peptide array binding signal intensity
B1	0.917

target: CaRvs167-3; experiment: as above
Summary of the method: as §1

Binder	SPOT peptide array binding signal intensity
B1	3.12

target: CaSho1; experiment: as above
Summary of the method: as §1

Binder	SPOT peptide array binding signal intensity
B1	≤ 0

target: CaSla1-D1-D2; experiment: as above
Summary of the method: as §1

Binder	SPOT peptide array binding signal intensity
B1	908

target: CaSla1-D3; experiment: as above
Summary of the method: as §1

Binder	SPOT peptide array binding signal intensity
B1	3.25

target: ScAbp1; experiment: as above
Summary of the method: as §1

Binder	SPOT peptide array binding signal intensity
B1	887

target: ScBbc1; experiment: as above
Summary of the method: as §1

Binder	SPOT peptide array binding signal intensity
B1	7

target: ScBem1-D1; experiment: as above
Summary of the method: as §1

Binder	SPOT peptide array binding signal intensity
B1	≤ 0

target: ScBzz1-D1; experiment: as above
Summary of the method: as §1

Binder	SPOT peptide array binding signal intensity
B1	≤ 0

target: ScBzz1-D2; experiment: as above
Summary of the method: as §1

Binder	SPOT peptide array binding signal intensity
B1	≤ 0

target: ScCyk3; experiment: as above
Summary of the method: as §1

Binder	SPOT peptide array binding signal intensity
B1	0.25

target: ScFus1; experiment: as above
Summary of the method: as §1

Binder	SPOT peptide array binding signal intensity
B1	≤ 0

target: ScHof1; experiment: as above
Summary of the method: as §1

Binder	SPOT peptide array binding signal intensity
B1	≤ 0

target: ScHse1; experiment: as above
Summary of the method: as §1

Binder	SPOT peptide array binding signal intensity
B1	19.8

target: ScLsb1; experiment: as above
Summary of the method: as §1

Binder	SPOT peptide array binding signal intensity
B1	1.5

target: ScLsb2; experiment: as above
Summary of the method: as §1

Binder	SPOT peptide array binding signal intensity
B1	≤ 0

target: ScLsb3; experiment: as above
Summary of the method: as §1

Binder	SPOT peptide array binding signal intensity
B1	64.8

target: ScLsb4; experiment: as above
Summary of the method: as §1

Binder	SPOT peptide array binding signal intensity
B1	≤ 0

target: ScMyo3; experiment: as above
Summary of the method: as §1

Binder	SPOT peptide array binding signal intensity
B1	1390

target: ScMyo5; experiment: as above
Summary of the method: as §1

Binder	SPOT peptide array binding signal intensity
B1	682

target: ScNbp2; experiment: as above
Summary of the method: as §1

Binder	SPOT peptide array binding signal intensity
B1	≤ 0

target: ScPex13; experiment: as above
Summary of the method: as §1

Binder	SPOT peptide array binding signal intensity
B1	≤ 0

target: ScRvs167; experiment: as above
Summary of the method: as §1

Binder	SPOT peptide array binding signal intensity
B1	≤ 0

target: ScSho1; experiment: as above
Summary of the method: as §1

Binder	SPOT peptide array binding signal intensity
B1	4.5

target: ScSla1-D1-D2; experiment: as above
Summary of the method: as §1

Binder	SPOT peptide array binding signal intensity
B1	88.5

target: ScSla1-D3; experiment: as above
Summary of the method: as §1

Binder	SPOT peptide array binding signal intensity
B1	13.6

target: SpAbp1-D1; experiment: as above
Summary of the method: as §1

Binder	SPOT peptide array binding signal intensity
B1	455

target: SpBbc1; experiment: as above
Summary of the method: as §1

Binder	SPOT peptide array binding signal intensity
B1	7.25

target: SpBzz1-D1; experiment: as above
Summary of the method: as §1

Binder	SPOT peptide array binding signal intensity
B1	894

target: SpBzz1-D2; experiment: as above
Summary of the method: as §1

Binder	SPOT peptide array binding signal intensity
B1	≤ 0

target: SpCyk3; experiment: as above
Summary of the method: as §1

Binder	SPOT peptide array binding signal intensity
B1	≤ 0

target: SpHof1; experiment: as above
Summary of the method: as §1

Binder	SPOT peptide array binding signal intensity
B1	1.38

target: SpHof1-2; experiment: as above
Summary of the method: as §1

Binder	SPOT peptide array binding signal intensity
B1	≤ 0

target: SpHof1-3; experiment: as above
Summary of the method: as §1

Binder	SPOT peptide array binding signal intensity
B1	88.2

target: SpHse1; experiment: as above
Summary of the method: as §1

Binder	SPOT peptide array binding signal intensity
B1	11.5

target: SpLsb1; experiment: as above
Summary of the method: as §1

Binder	SPOT peptide array binding signal intensity
B1	3.75

target: SpLsb4; experiment: as above
Summary of the method: as §1

Binder	SPOT peptide array binding signal intensity
B1	29.5

target: SpMyo1; experiment: as above
Summary of the method: as §1

Binder	SPOT peptide array binding signal intensity
B1	1430

target: SpNbp2; experiment: as above
Summary of the method: as §1

Binder	SPOT peptide array binding signal intensity
B1	≤ 0

target: SpPex13; experiment: as above
Summary of the method: as §1

Binder	SPOT peptide array binding signal intensity
B1	≤ 0

target: SpRvs167; experiment: as above
Summary of the method: as §1

Binder	SPOT peptide array binding signal intensity
B1	1.33

target: SpSla1-D1-D2; experiment: as above
Summary of the method: as §1

Binder	SPOT peptide array binding signal intensity
B1	≤ 0

target: SpSla1-D3; experiment: as above
Summary of the method: as §1

Binder	SPOT peptide array binding signal intensity
B1	2.5
